# Marburg entry inh: inhibitors of Marburg virus binding or cell entry. Marburg virus pseudotyped entry inhibition, cell reporter. Potency, µM (highest dose often 37.8 µM), without a hit: top-dose activity change, negative = inhibition, most hits filed as inhibitors. 300,000 tested, 1.8% active; calls by dose curve; tested in HEK293 cells; also: potency is read from the fitted curve at half-maximal effect; % is scaled to controls: 0 for no effect and ±100 for the full control effect
# Shiga inhibitor: blocks Shiga toxin action in Vero cells; Vero cells, Shiga toxin protein synthesis inhibition reporter; inhibition, % at 38.7 µM; 290,000 tested, 9.2% active; AID 2315; in the data active = inhibition mostly above about 28%, no sharp cut-off; inactive = mostly below about 43%; also: 0% is about no effect
# Cycloheximide cs: affects cycloheximide protein synthesis inhibition readout, counter-screen. max response, %. 300,000 tested, 12% active. cell reporter, cycloheximide protein synthesis inhibition counterscreen; in the data active = max response mostly above about 13%, no sharp cut-off; inactive = mostly below about 14%; also: read at 38.3 µM for the half of the compounds with a filed dose; 0% is about no effect
# LASV entry inh: Lassa virus entry inhibition | Lassa virus pseudotype entry inhibition, cell reporter | AID 540256 | 300,000 tested, 1.2% active | Potency, µM (series often up to 37.9 µM), for the others: top-dose activity change, negative = inhibition, most hits filed as inhibitors; calls by dose curve; tested in HEK293 cells; also: potency is read from the fitted curve at half-maximal effect; % is scaled to controls: 0 for no effect and ±100 for the full control effect; nearly all actives have a fitted effect of over 50% in size
# FMDV inh: blocks foot and mouth disease virus | Potency, µM (highest dose often 57.9 µM), inactives show at the top dose activity change, negative = inhibition, actives largely listed as inhibitors | 410,000 tested, 1.2% active | FMDV antiviral cell-based qHTS; calls by dose curve; tested in HEK293T cells; also: read-out not given here; potency is read from the fitted curve at half-maximal effect; % is scaled to controls: 0 for no effect and ±100 for the full control effect; nearly all actives have a fitted effect of over 45% in size
# HCV inh: blocks hepatitis C virus. Huh7.5.1 HCVcc-Cre infection, luciferase reporter, 44 h. 340,000 tested, 3.4% active. Potency, µM (series often up to 41.8 µM), without a hit: top-dose activity change, negative = inhibition, actives largely listed as inhibitors; active = well fitted inhibition curve with a large enough effect; inconclusive = small, poorly fitted or top-dose-only effect, or another doubt; inactive = no such curve, though single readings can be large or run the other way; also: potency is read from the fitted curve at half-maximal effect; % is scaled to controls: 0 for no effect and ±100 for the full control effect
#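 Cells seeded at 1,000/well and cultured 4 h, then compounds added followed by HCVcc-Cre virus (~0.5 moi). After 44 h further culture, luciferase substrate was added, plates held 15 min at room temperature, and luminescence read for 15 sec.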
# * hit, by the source's call; ? = inconclusive; . = no result shown; ! = not confirmed by another sample; [ ] = dose if it differs, or a comment. A selection: hits, their analogues and other compounds. The true share with any hit is near 13%.
SMILES,Marburg entry inh,Shiga inhibitor,Cycloheximide cs,LASV entry inh,FMDV inh,HCV inh
COc1cccc(CNS(=O)(=O)c2c(C(=O)N3CCCC3)c(C)n(C)c2C)c1,.,8,-10,.,-9%,6%
CCCCCCCC(=O)N/N=C(/C)c1c(O)cc(C)oc1=O,-8%,14,-5,-14%,-17%,-20%
O=C1c2ccccc2C(=O)N1CCOc1ccccc1Br,?,73*,42*,-25%[46.1 µM],12%,-3%
CCOC(=O)C1CCN(S(=O)(=O)CCNC(=O)c2ccccc2)CC1,14%[46.1 µM],.,.,0%,-4%,-9%
CSc1ccc(Cc2ccc(Cl)cc2Cl)nn1,?,38,22*,4%,30%,-14%
O=C(N/N=C/c1cn(-c2ccccc2)nc1-c1cccnc1)c1ccccc1,?,5,-1,-27%[46.1 µM],-12%,?
Nc1c(-c2cccs2)cnc2c(-c3ccc(F)cc3)cnn12,?,118*,43*,-24%[46.1 µM],?,?
Cc1cc(/C=C(\C#N)C(=O)NCc2ccco2)c(C)[nH]1,17%,9,11,16%,38%,?
CCN(C[C@H]1N[C@@](CC)(C(=O)OC)[C@H]2C(=O)N(C)C(=O)[C@@H]12)C(=O)NC(C)C,.,.,.,.,4%,2%
Cc1nc2nc(SCC(=O)c3cccc([N+](=O)[O-])c3)[nH]c2cc1Br,3%,30*,31*,28%,12%,-22%
N/C(Cc1ccc([N+](=O)[O-])cc1)=N\OC(=O)c1ccc2ccccc2c1,?,131*,45*,?,0%,?
COc1ccc(Cl)cc1NC(=O)N(C)CCc1c(C)nn(C)c1C,.,.,.,?,-13%,.
CN1CCC(N2CCN(C3CN(Cc4cn(Cc5ccc(C(F)(F)F)cc5)nn4)S(=O)(=O)C3)CC2)CC1 (centres undefined),.,.,.,.,-18%,.
O=C(NC(=S)Nc1ccc2c(c1)OCCO2)c1ccco1,?,100*,46*,?,23%,-7%
O=C(COC(=O)c1ccc(S(=O)(=O)NCc2ccco2)cc1)Nc1ccccc1OC(F)F,2%,74*,67*,23%,17%,11µM*!
O=C(NCC(=O)N1CCOCC1)c1ccccc1,?,55*,15*,?,14%,7%
CC(=O)NC(c1ccccc1)c1cc(Cl)c2cccnc2c1O (centres undefined),13µM*,-13,-1,?,-16%,10µM*
COc1ccc(/C=N/NC(=O)c2nc(Cl)c(Cl)c(N)c2Cl)cc1COc1ccc(F)cc1F,6%,-20,-4,?,-23%,11µM*
Cc1cc(C(C)(C)C)cc(C)c1CCNC(=O)c1c(C)noc1C,?,.,.,?,?,11µM*
CCN(c1ccccc1)S(=O)(=O)c1cc(C(=O)Nc2ccc(Br)cc2)ccc1F,?,65*,14*,12µM*,18µM*,2.8µM*!
Cc1ccc(C(C)C)c(OCCCN2C(=O)NC(C)(C)C2=O)c1,?,-9,-4,12µM*,-24%,-12%
CC(C)Oc1ccc(C(=O)NC2CCCCC2)cc1,-2%,65,47*,-20%,39%,0%
CC(=O)Nc1nc(-c2ccc(Cl)cc2)nc(C)c1C(C)=O,0%,18*,21*,7%,22%,7%
CCOC(=O)c1nc(C)sc1-c1ccnn1S(=O)(=O)c1ccc(Cl)cc1Cl,-21%,36,29*,-3%,?,5%
Cc1ccc(-n2c(C)cc(C(=O)COc3cccnc3[N+](=O)[O-])c2C)cc1,?,54*,43*,?,?,?
SMILES,Marburg entry inh,Shiga inhibitor,Cycloheximide cs,LASV entry inh,FMDV inh,HCV inh
NC(=O)c1cc([N+](=O)[O-])ccc1NCc1cccc(N)c1,.,.,.,.,0%,-13%
O=C(O)c1cccc(N2C(=O)c3cc([N+](=O)[O-])cc4cc([N+](=O)[O-])cc(c34)C2=O)c1,.,-6,-4,.,35µM*,?
COc1cc(CNC(C)c2ccccc2)cc(Cl)c1OCC(=O)Nc1ccccc1 (centres undefined),.,11,1,.,?,11µM*
O=C(Nc1ccc(N2CCOCC2)cc1)c1cc2ccccc2o1,?,76*,54*,-1%,-15%,?
Cc1nn2c(N3CCOCC3)cc(C(C)(C)C)nc2c1-c1ccccc1,.,-9,-1,.,-13%,-7%
CCCCn1c(SCC(=O)NCc2ccco2)nc2ccccc2c1=O,-15%,-5,6,9%,-1%,?
O=C(O)CNC(=S)N(Cc1ccccc1Cl)C1CCCC1,?,-17,-10,21%[46.1 µM],15%,2%
CN(C(=O)Cc1ccccc1)n1cnnc1,6%,3,-3,3%,-7%,9%
NC(=O)NC(=O)CSc1nc(-c2ccccc2)c(-c2ccccc2)n1CC1CCCO1 (centres undefined),5%,-11,-3,?,-16%,?
Cc1c(C(=O)NCc2cccc(Cl)c2)sc2nc3n(c(=O)c12)CCCC3,.,.,.,-9%[46.1 µM],0%,.
COC(=O)COc1ccc(/C=N/NC(=O)CN(c2ccccc2OC)S(=O)(=O)c2ccccc2)cc1,-15%[46.1 µM],7,2,-1%,?,?
Clc1ccc(OCc2nc(-c3ccccn3)n[nH]2)cc1,?,21*,40*,0%,28%,?
COc1ccc2ccc(O)c(CN3CCN(S(=O)(=O)c4cc([N+](=O)[O-])ccc4C)CC3)c2c1,.,.,.,.,?,-18%
O=C(c1cccc(S(=O)(=O)NCc2ccc3c(c2)OCO3)c1)N1CCCC1,.,.,.,.,19%,9%
CSc1ccc(CN(C)Cc2cc(=O)oc3c(C)c(C)ccc23)cc1,.,-6,-4,.,?,?
COC(=O)c1c(NC(=O)CN2CCOCC2)sc2c1CCC(C)C2 (centres undefined),?,47,2,?,-19%,?
NC(=O)CCCn1c(C(=O)c2cc(Cl)c(N)c(Cl)c2)c2ccc([N+](=O)[O-])cc2[n+]1[O-],.,.,.,.,?,11µM*
COc1ccc(CCNC(=O)CCCc2nnc3n(C)c(=O)c4sccc4n23)cc1OC,17%[46.1 µM],-11,2,-14%,24%,7%
O=C(Nc1ccc(-c2nc3ccccc3[nH]2)cc1)C1CCCO1 (centres undefined),?,19,12,?,.,6%
O=C(Nc1ccccn1)c1cccnc1,0%,12,-2,-4%,24%,12%
Cc1cccc(C(=O)OCC(=O)N(C)CC(=O)Nc2ccc(Cl)c(C(F)(F)F)c2)c1,.,.,.,.,-29%,?
C=CCCc1ccc(C#N)c(SCc2c(C(=O)OCC)c3cc(OC(C)=O)c(Br)cc3n2C)n1,?,-3,-3,7.9µM*,?,?
CCOC(=O)N1CCN(Cc2nc3cc(NC(C)=O)ccc3n2C(C)C)CC1,?,.,.,-24%[46.1 µM],-16%,.
Cc1nn(C)cc1C(N)=O,-14%[46.1 µM],-13,-2,0%,-11%,5%

# Source: PubChem
